Experiment [1] addresses Bile acid receptor (Homo sapiens) (UniProt Q96RI1). The experiment can be described thus: ATG_IR1_CIS: Attagene CIS-FACTORIAL HepG2 Assay for human Nuclear Receptor Subfamily 1 Group H Member 4 (NR1H4), IR1 submotif (AID 2282946). As to conditions: IR1 reporter transcription, actives raise or lower the signal. A digest of the protocol:
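HepG2 cells transiently transfected with multiple cis-promoter-driven reporter units to measure endogenous transcription factor activity; 24 h exposure. Reporter mRNA read by RT-PCR, FAM labelling, HpaI digestion and capillary electrophoresis. Bidirectional fit versus DMSO.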

Experiment [2] can be described thus: ATG_ISRE_CIS: Attagene CIS-FACTORIAL HepG2 Assay for human Interferon Regulatory Factor 1 (IRF1) binding to an Interferon-Stimulated Response Element (ISRE) (AID 2282948). The following applies: HepG2 ISRE cis-reporter (Attagene), mRNA transcription readout; actives raise or lower the signal. The method in brief:
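HepG2 cells transiently transfected with multiplexed cis-promoter reporter units; after 24 h compound exposure, reporter mRNA quantified by RT-PCR, FAM labelling, HpaI digestion and capillary electrophoresis. Bidirectional fit versus DMSO baseline.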

Experiment [3] in a line: ATG_M_32_CIS: Attagene CIS-FACTORIAL HepG2 Assay for M32 Transcription Factor (Internal Marker) (AID 2282949).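 Also: background control marker of the multiplexed CIS panel rather than a real target.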 The following applies: HepG2 Attagene cis-factorial M32 reporter, mRNA; actives raise or lower the signal. The method in brief: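 Fluorescent capillary electrophoresis peaks of HpaI-digested, FAM-labelled RT-PCR reporter products give the signal. Source: transiently transfected human liver HepG2 cells, 24 h after chemical dosing; bidirectional fitting against DMSO.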

Experiment [4] is described as follows: ATG_M_06_CIS: Attagene CIS-FACTORIAL HepG2 Assay for M06 Transcription Factor (Internal Marker) (AID 2282950). As to conditions: HepG2 Attagene CIS-FACTORIAL M06 internal marker reporter; actives raise or lower the signal. The method in brief: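 Measured 24 h post-dosing in transiently transfected HepG2 cells, this internal-marker endpoint reports reporter mRNA via RT-PCR with fluorescent primer extension and capillary electrophoresis. DMSO served as negative control and baseline for bidirectional fitting.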

In experiment [5] the target is Hypoxia-inducible factor 1-alpha (Homo sapiens) (UniProt Q16665). In words: ATG_HIF1a_CIS: Attagene CIS-FACTORIAL HepG2 Assay for human Hypoxia Inducible Factor 1 (HIF1A) (AID 2282951). As to conditions: HepG2 Attagene cis-factorial HIF1a reporter transcription; actives raise or lower the signal. The method in brief:
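RT-PCR/capillary electrophoresis fluorescence readout of reporter transcripts from endogenous-TF-driven cis elements in transfected HepG2 cells, 24 h exposure; activity fitted in both directions against DMSO controls.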

Experiment [6] has as its target Hepatocyte nuclear factor 6 (Homo sapiens) (UniProt Q9UBC0). In words: ATG_HNF6_CIS: Attagene CIS-FACTORIAL HepG2 Assay for human Hepatocyte Nuclear Factor 6 (HNF6) (AID 2282952). As to conditions: HepG2 Attagene cis-factorial HNF6 reporter transcription; actives raise or lower the signal. A digest of the protocol: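 Reporter mRNA induction or loss in HepG2 after 24 h exposure; transient cis-MRTU transfection; fragments quantified by capillary electrophoresis; bidirectional analysis, DMSO as negative control.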

For experiment [7], the target named is Heat shock factor protein 1 (Homo sapiens) (UniProt Q00613). In words: ATG_HSE_CIS: Attagene CIS-FACTORIAL HepG2 Assay for human Heat Shock Transcription Factor 1 (HSE) (AID 2282953). The following applies: HepG2 HSE cis-reporter, Attagene RNA transcription; actives raise or lower the signal. A digest of the protocol: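 Reporter mRNA induction in HepG2 is measured 24 h after dosing, using transiently transfected multiplexed cis-regulated reporter units. Signal comes from capillary electrophoresis of labelled RT-PCR products, with DMSO as negative control.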

A short description of experiment [8]: ATG_MRE_CIS: Attagene CIS-FACTORIAL HepG2 Assay for human Metal Responsive Element (MRE) (AID 2282954). As to conditions: HepG2 MRE cis-reporter transcription, Attagene multiplex; actives raise or lower the signal. A digest of the protocol: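 HepG2 cells transiently transfected with cis-element-driven reporter units; mRNA measured 24 h after dosing. Reporter transcripts quantified by RT-PCR, FAM labelling, HpaI digestion and capillary electrophoresis; bidirectional fit versus DMSO.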

Experiment [9] in a line: ATG_PBREM_CIS: Attagene CIS-FACTORIAL HepG2 Assay for human Phenobarbital-responsive Enhancer Module (PBREM) (AID 2282955). The following applies: HepG2 PBREM cis-reporter, Attagene multiplexed transcription; actives raise or lower the signal. A digest of the protocol:
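Reporter mRNA read by RT-PCR, 6-FAM primer extension, HpaI digestion and capillary electrophoresis. Transfected HepG2 cells, 24 h compound exposure. Gain or loss of signal fitted bidirectionally relative to DMSO baseline.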

A short description of experiment [10]: ATG_GRE_CIS: Attagene CIS-FACTORIAL HepG2 Assay for human Glucocorticoid Response Elements (GRE) (AID 2282947). As to conditions: HepG2 GRE cis-reporter, Attagene multiplex mRNA; actives raise or lower the signal. A digest of the protocol:
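Transiently transfected HepG2 cells carrying GRE cis-reporter units (endogenous TF activity) dosed 24 h; reporter mRNA quantified by RT-PCR, 6-FAM labelling, HpaI digestion and capillary electrophoresis. Bidirectional fit versus DMSO baseline.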

Several values for one entry are separate records, joined by “and”; a condition that tells them apart may be missing. Equal values may be shown once. Some structures have more than one record in an assay (separate samples or runs), and their calls can disagree. Activity calls are given as the source filed them. The calls were made as follows: active = hit-call score of the fitted dose curve at least 0.9, where 1 is the maximum; inactive = score below 0.9.

Chain of Hepatocyte nuclear factor 6 (Homo sapiens) (Q9UBC0 whole entry, looked up, the tested form may be a part): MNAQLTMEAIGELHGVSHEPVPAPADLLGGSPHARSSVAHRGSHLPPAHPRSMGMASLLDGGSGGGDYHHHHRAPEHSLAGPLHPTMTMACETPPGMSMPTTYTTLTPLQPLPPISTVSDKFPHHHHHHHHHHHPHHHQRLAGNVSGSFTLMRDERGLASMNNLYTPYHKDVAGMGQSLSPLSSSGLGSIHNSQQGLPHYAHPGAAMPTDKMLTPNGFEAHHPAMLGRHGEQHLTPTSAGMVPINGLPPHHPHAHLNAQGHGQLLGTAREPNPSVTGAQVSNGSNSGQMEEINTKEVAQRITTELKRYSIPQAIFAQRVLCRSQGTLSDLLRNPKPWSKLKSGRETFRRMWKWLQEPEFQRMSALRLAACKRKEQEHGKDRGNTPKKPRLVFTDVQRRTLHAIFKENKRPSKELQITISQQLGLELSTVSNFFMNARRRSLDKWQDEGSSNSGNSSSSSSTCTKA
Chain of Hypoxia-inducible factor 1-alpha (Homo sapiens) (Q16665 whole entry, looked up): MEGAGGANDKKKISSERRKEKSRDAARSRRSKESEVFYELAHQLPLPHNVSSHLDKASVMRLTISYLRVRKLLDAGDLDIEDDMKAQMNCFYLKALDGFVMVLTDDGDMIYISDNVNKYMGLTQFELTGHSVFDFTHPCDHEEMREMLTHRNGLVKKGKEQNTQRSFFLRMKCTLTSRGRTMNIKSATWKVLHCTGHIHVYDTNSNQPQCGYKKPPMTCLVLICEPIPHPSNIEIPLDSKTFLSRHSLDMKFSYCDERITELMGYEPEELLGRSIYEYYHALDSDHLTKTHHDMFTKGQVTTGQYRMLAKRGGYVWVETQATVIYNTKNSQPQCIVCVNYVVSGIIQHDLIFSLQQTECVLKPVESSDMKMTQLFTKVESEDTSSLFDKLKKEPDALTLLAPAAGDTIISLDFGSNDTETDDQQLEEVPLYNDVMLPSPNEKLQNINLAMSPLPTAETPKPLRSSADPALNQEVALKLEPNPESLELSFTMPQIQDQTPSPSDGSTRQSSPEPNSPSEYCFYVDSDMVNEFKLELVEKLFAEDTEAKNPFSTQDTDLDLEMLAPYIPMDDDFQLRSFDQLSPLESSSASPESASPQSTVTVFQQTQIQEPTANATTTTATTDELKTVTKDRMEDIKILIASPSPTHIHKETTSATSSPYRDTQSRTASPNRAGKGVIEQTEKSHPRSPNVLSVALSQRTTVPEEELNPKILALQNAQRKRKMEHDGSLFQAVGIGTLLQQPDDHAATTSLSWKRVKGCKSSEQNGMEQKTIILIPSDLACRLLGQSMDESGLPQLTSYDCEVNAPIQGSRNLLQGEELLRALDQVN
Chain of Bile acid receptor (Homo sapiens) (Q96RI1 whole entry, looked up): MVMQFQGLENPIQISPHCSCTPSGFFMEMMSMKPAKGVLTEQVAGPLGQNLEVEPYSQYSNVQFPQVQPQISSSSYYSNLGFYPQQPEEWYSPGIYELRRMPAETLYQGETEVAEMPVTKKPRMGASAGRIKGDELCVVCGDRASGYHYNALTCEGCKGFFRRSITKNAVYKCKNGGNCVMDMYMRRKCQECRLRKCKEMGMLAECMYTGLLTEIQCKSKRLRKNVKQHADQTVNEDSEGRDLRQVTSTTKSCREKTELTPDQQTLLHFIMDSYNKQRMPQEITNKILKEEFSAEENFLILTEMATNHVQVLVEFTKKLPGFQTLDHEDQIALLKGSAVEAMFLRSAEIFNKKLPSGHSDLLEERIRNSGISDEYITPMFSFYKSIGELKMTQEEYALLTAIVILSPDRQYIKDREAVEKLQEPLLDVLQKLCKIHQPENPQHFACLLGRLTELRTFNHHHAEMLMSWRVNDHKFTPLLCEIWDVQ
Chain of Heat shock factor protein 1 (Homo sapiens) (Q00613 whole entry, looked up): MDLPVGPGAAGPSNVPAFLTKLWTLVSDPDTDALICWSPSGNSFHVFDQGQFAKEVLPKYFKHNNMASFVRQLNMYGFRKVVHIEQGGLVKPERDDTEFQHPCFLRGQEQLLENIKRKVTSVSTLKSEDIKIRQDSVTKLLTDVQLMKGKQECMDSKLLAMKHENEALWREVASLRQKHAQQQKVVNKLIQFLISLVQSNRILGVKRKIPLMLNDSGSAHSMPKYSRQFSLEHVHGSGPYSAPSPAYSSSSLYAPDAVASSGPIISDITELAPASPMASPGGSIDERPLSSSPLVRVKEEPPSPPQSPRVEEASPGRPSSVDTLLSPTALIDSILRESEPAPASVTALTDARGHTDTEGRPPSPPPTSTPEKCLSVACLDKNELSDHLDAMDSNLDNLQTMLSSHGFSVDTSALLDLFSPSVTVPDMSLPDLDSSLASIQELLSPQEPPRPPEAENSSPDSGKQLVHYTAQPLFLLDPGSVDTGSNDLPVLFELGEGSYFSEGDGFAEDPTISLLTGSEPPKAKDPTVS

Consider `Cc1cccc2ccccc12`, for which the outcome in experiment [1], in experiment [2], in [3], in experiment [4], in [5] and in [6] was inactive. In addition, the molecule was called inactive in experiment [7], in experiment [8] and in [9].

As to `O=c1ccc2ccccc2o1`, the molecule was classed as inactive in [1], in experiment [2], in experiment [3], in experiment [4], in experiment [5] and in experiment [6]. Moreover, the molecule was called inactive in experiment [7], in experiment [8] and in [9].

`CCCCCCCCCCCO`: the result in experiment [1], in experiment [2], in [3], in experiment [4], in experiment [5] and in experiment [6] was inactive. In addition, the call in [8] and in experiment [9] was inactive.

With `CCCCCCCCOc1ccc(C(=O)c2ccccc2)c(O)c1`, the molecule was classed as inactive in experiment [1], in experiment [2], in [3], in experiment [4], in experiment [5] and in [6]. The molecule was called inactive in experiment [7], in experiment [8] and in experiment [9].

`C[C@]12CC[C@@H]3c4ccc(O)cc4CC[C@H]3[C@@H]1CC[C@H]2O`: the outcome in [10], in experiment [2], in experiment [3], in [4], in experiment [6] and in [7] was inactive. The result in [8] and in experiment [9] was inactive. For the same molecule, in experiment [8], the AC50 (as a rule, the concentration giving half of the maximal activity seen) was 24.8 µM (active).

For the molecule `CO[C@H]1/C=C/O[C@@]2(C)Oc3c(C)c(O)c4c(O)c(c(/C=N/N5CCN(C)CC5)c(O)c4c3C2=O)NC(=O)/C(C)=C\C=C\[C@H](C)[C@H](O)[C@@H](C)[C@@H](O)[C@@H](C)[C@H](OC(C)=O)[C@@H]1C`, the call in [2], in experiment [3], in experiment [4], in [6], in experiment [7] and in [8] was inactive. For the same molecule, in [9], the outcome was inactive.

As for `O=C1O[C@H]([C@@H](O)CO)C(O)=C1O`, the result in [10], in experiment [2], in experiment [3], in experiment [4], in experiment [5] and in [6] was inactive. For the same molecule, the result in [7], in experiment [8] and in experiment [9] was inactive.

For `OCCO`, the result in experiment [1], in experiment [2], in [3], in experiment [4], in [6] and in [7] was inactive. In addition, the outcome in experiment [8] and in experiment [9] was inactive. Moreover, the AC50 in experiment [5] was 51.2 µM (active).

As for `Oc1ccc2ccccc2c1`, the result in [10], in [2], in experiment [3], in [4], in experiment [5] and in [6] was inactive. Also, the outcome in experiment [7] and in experiment [8] was inactive. In addition, the AC50 in experiment [2] was 100 µM (active).

For the molecule `CN(C[C@@H](CC[N+]12CCC(C3CCCCC3)(CC1)CC2)c1ccc(Cl)c(Cl)c1)C(=O)c1cc(C(F)(F)F)cc(C(F)(F)F)c1`, the molecule was called inactive in [1], in experiment [10], in experiment [2], in experiment [3], in [4] and in experiment [5]. For the same molecule, the outcome in [6], in [7], in [8] and in experiment [9] was inactive.

As for `CCCCCCCCCCCCO`, the call in [1], in experiment [2], in experiment [3], in experiment [4], in experiment [5] and in [6] was inactive. Besides, the molecule was classed as inactive in [7], in experiment [8] and in experiment [9].

For the molecule `Cc1cn([C@H]2C[C@H](N=[N+]=[N-])[C@@H](CO)O2)c(=O)[nH]c1=O`, the molecule was called inactive in experiment [1], in [10], in [2], in experiment [3], in experiment [4] and in [6]. Also, the result in experiment [7] and in [8] was inactive.

For the molecule `CN1C(=O)CC[C@H]1c1cccnc1`, the result in experiment [2], in [3], in experiment [4], in experiment [6], in [7] and in [8] was inactive. Further, in experiment [9], the outcome was inactive.

`CCCCCCCCOC(=O)c1cc(O)c(O)c(O)c1`: the result in experiment [1], in [10], in experiment [2], in experiment [3], in [4] and in experiment [6] was inactive. For the same molecule, the molecule was called inactive in [7], in experiment [8] and in experiment [9]. The AC50 in [5] was 16.9 µM (active).

Regarding `CCCCCCCC[Si](OCC)(OCC)OCC`, the AC50 was 127 µM (active) in experiment [10]; 41.8 µM (active) in experiment [2]; 57.3 µM (active) and 26.4 µM (active) in experiment [5]. The call in [10], in [2], in experiment [3], in experiment [4], in experiment [5] and in experiment [6] was inactive. In addition, the call in experiment [7] and in experiment [8] was inactive.

Consider `O=C(O)c1ccccc1C(=O)OCc1ccccc1`, for which the result in [1], in experiment [10], in experiment [2], in experiment [3], in experiment [4] and in [5] was inactive. Also, the outcome in experiment [6], in experiment [7], in [8] and in experiment [9] was inactive.

`Cc1ncc(CO)c(CO)c1O`: the result in [1], in experiment [2], in experiment [3], in [4], in experiment [6] and in experiment [7] was inactive. Further, the molecule was classed as inactive in experiment [8].

Regarding `C[C@]12CC[C@@H]3c4ccc(O)cc4CC[C@H]3[C@@H]1CCC2=O`, the result in experiment [1], in experiment [2], in experiment [3], in [4], in experiment [5] and in experiment [6] was inactive. Also, the call in experiment [7] and in [8] was inactive.

Take `c1ccc2ccccc2c1`: the molecule was called inactive in experiment [1], in experiment [2], in experiment [3], in experiment [4], in [5] and in [6]. Also, the call in experiment [7] and in experiment [8] was inactive. The AC50 in experiment [6] is 100 µM (active).

`O=C(O)Cc1cc(I)c(Oc2ccc(O)c(I)c2)c(I)c1`: the call in experiment [1], in experiment [10], in experiment [2], in experiment [3], in experiment [4] and in experiment [6] was inactive. In addition, the outcome in [9] was inactive. The figures for the AC50 in experiment [7] and in [8] were 170 µM (active) [middle of 4 runs] and 80.5 µM (active) [middle of 4 runs], respectively.

Turning to `CC(O)CC(C)(C)O` (centres undefined), the outcome in [10], in [2], in experiment [3], in [4], in experiment [5] and in experiment [6] was inactive. Also, the molecule was classed as inactive in [7] and in experiment [8].

These data come from PubChem BioAssay (EPA / NIEHS).
